Among the data in ChEMBL document CHEMBL3988442, “University of Dundee, Small-Polar-MMV Screening Library” (2021) are Percent Effect values, retold here.

Among all 67,000 compounds or so, about 300 (0.45%) showed an effect of 50% or more. This is one part of a sample in which strong results are shown more often than they occur.

In this test the target is Polyketide synthase Pks13 (Mycobacterium tuberculosis (strain ATCC 25618 / H37Rv)) (UniProt I6X8D2). Description: Mycobacterium tuberculosis Polyketide synthase 13 Thioesterase (PKS13). Type of test: functional. Details: scale not given: in the data most compounds retested in dose-response had high values. To be noted: 30 µM.
Sequence of Polyketide synthase Pks13 (Mycobacterium tuberculosis (strain ATCC 25618 / H37Rv)) (I6X8D2 whole entry): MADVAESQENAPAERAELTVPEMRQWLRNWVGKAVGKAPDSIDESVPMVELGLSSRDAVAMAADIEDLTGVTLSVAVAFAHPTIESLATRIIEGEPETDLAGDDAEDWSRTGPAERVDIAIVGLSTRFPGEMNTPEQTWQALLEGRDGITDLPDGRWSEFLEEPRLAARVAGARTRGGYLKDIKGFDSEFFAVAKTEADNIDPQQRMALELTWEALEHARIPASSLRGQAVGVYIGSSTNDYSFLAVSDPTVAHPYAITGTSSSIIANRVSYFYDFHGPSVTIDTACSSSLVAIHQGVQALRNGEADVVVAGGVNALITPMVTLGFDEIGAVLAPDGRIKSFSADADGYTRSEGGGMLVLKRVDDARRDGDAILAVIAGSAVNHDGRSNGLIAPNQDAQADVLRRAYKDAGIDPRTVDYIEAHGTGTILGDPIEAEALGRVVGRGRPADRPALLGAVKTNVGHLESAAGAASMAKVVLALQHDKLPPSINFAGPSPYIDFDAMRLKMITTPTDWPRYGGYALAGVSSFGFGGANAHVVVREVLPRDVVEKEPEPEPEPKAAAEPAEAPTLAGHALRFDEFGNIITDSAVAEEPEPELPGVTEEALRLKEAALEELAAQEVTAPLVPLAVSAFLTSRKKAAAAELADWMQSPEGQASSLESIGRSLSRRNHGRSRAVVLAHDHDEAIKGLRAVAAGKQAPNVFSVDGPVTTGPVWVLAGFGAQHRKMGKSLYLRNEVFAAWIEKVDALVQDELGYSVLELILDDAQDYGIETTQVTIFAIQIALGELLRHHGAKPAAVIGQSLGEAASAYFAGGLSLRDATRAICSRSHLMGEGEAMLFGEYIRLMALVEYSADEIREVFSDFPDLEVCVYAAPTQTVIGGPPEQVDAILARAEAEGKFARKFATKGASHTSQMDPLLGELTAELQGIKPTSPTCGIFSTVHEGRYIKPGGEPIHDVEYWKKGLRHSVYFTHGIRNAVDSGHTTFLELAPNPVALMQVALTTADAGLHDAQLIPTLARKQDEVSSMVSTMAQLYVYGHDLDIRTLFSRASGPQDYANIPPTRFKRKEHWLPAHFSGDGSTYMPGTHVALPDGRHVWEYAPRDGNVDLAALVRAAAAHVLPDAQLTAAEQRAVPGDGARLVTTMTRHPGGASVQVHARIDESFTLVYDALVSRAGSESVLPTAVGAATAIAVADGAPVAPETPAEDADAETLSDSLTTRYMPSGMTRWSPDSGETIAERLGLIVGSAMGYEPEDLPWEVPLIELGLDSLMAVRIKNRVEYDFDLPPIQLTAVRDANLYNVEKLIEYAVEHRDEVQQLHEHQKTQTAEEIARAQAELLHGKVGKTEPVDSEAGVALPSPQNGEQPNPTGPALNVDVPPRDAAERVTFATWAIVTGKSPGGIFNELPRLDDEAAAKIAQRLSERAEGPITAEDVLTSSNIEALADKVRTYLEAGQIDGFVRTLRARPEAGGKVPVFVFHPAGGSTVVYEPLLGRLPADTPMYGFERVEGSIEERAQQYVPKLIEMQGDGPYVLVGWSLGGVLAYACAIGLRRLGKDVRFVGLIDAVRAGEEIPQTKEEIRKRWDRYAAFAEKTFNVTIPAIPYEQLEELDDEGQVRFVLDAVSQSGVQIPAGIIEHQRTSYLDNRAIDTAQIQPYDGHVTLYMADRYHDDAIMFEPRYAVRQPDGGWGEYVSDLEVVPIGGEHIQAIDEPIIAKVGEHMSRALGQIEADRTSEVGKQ
Regarding `O=C(Nc1ccccn1)C1CC(=O)N(Cc2ccccn2)C1` (stereo unspecified), the Percent Effect is -26.6%. The same measure for `O=C(O)c1c(-c2cncnc2)ncc2c1CCN(CC1CCOC1)C2` (stereo unspecified): -5.14%. As for `CC(C)NC(=O)N1CCCn2cnc(CN3CCCC3=O)c2C1`, the figure is -40.2%. As for `CC(O)CN1CCC(CNCc2c[nH]nc2C(C)(C)C)CC1` (stereo unspecified), the figure is 110%. In the case of `Cc1cc(NCc2cccc(C#N)c2)ccc1Br`, the Percent Effect was 58.5%.

In the case of `O=C(c1ccco1)N1C[C@H]2CCCN(CC3CCOCC3)[C@H]2C1`, the Percent Effect is 0.0598%. As to `Cc1occc1C(=O)N1C[C@@H]2CCCO[C@@H]2[C@H](NC(=O)CC2CC2)C1`, the Percent Effect was -0.923%. The same measure for `Cc1cc(NCc2cccc(C#N)c2)ccc1C(=O)N(C)C`: -4.66%.

Consider `COCCN1C[C@@H]2CN(c3ncccn3)C[C@@H]2C1=O`, for which the Percent Effect came to 54.8%. As for `CC(C)c1cc(CN2CCC(N)CC2)no1`, the figure is 11.6%; as for `COC(=O)c1sc2cccc(F)c2c1CNC(=O)C1CCCO1` (stereo unspecified), 1.86%; as for `CNC(=O)[C@H]1C[C@@H]2CN(Cc3ccc(C)cc3)C[C@H]1O2`, -2.73%. The same measure for `CCCNC(=O)c1cc2c(nc1O)CCC(C)C2` (stereo unspecified): -24.6%; for `Cc1cccc(CN2C[C@H]3C[C@H](C(=O)NCc4cccnc4)[C@@H](C2)O3)c1`: 2.63%. As for `Nc1nccc(N2CCCC(CO)(CCOc3ccccc3)C2)n1` (stereo unspecified), the Percent Effect turned out to be -23.1%. The same measure for `Cc1cccc2cc(CNCCCN3CCOCC3)c(=O)[nH]c12`: -21.5%; for `O=C1C[C@H]2[C@H](CCN2C(=O)c2cc[nH]n2)N1Cc1cccnc1`: -24.8%. As for `CS(=O)(=O)NC[C@]12COC[C@H]1CN(C(=O)CCc1ccccc1)C2`, the figure is -0.91%. The same measure for `CC(C)(C)c1nc(CNc2ccccc2SCCC(N)=O)cs1`: 6.99%.

On to `Cc1ccnn1-c1ccc(C(=O)N2CCN(c3cnccn3)CC2)cc1`, for which the Percent Effect was 1.07%. The same measure for `COc1ncccc1NC(=O)NC(C)c1nncn1C` (stereo unspecified): -5.35%. The same measure for `CC(=O)N1CC[C@H]2OCC[C@@H](C(=O)Nc3cccnc3C)[C@H]2C1`: 5.14%; for `CN1CCC(NC(=O)c2cc(F)cc(Cl)c2O)C1=O` (stereo unspecified): 54%; for `COc1ccc(NC(C)C(=O)N2CCN(c3ccccc3)CC2)cn1` (stereo unspecified): 31.4%.

Regarding `O=C(C1CCCO1)N1C[C@@H]2CCN(c3cnccn3)C[C@@H]2C1` (stereo partly specified), the Percent Effect was -10.1%. In the case of `COCCNC(=O)[C@@H]1CN(c2ncccn2)C[C@H]2OCC[C@H]21`, the Percent Effect is -43.5%. Turning to `O=C1[C@H]2CN(c3ncccn3)C[C@H]2CN1CCN1CCCC1`, the Percent Effect is -2.18%. As for `O=C1CO[C@H]2CN(C3CCOCC3)C[C@H]2N1Cc1ccncc1`, the figure is -35.6%; as for `CS(=O)(=O)NC[C@]12COC[C@H]1CN(C(=O)c1ccncn1)C2`, -5.6%; as for `CCCn1c(N2CCCC(C)C2)nc2c(C)nn(C)c2c1=O` (stereo unspecified), 3.25%. Take `CN1CCCC(N2CCN(c3nc4ccccn4c3C#N)CC2)C1` (stereo unspecified): the Percent Effect was 15.1%. Consider `Cc1nc(CN2C[C@@H]3CN(C(=O)c4ccco4)C[C@@H]3C2=O)cs1`, for which the Percent Effect is -4.47%. The same measure for `O=C(c1cn2ccsc2n1)N1CCN(CC2CC2)[C@@H]2CS(=O)(=O)C[C@@H]21`: -4.84%. Take `COC(=O)c1ccc(NC2CCN(CC(F)(F)F)C2=O)cc1C` (stereo unspecified): the Percent Effect stood at 62.3%. As for `O=C(c1cscn1)N1CC[C@H]2[C@@H]1CCC(=O)N2c1ccccc1`, the figure is -9.46%; as for `CC1CCc2nc(O)c(C(=O)NCCN(C)C)cc2C1` (stereo unspecified), -47.6%; as for `Cc1noc(C)c1CN1C[C@@H]2OCCN(Cc3cnn(C)c3)[C@@H]2C1`, -27.8%. As to `O=C(c1ccc(COc2ccc(Cl)cc2)o1)N1N=CCC1(O)C(F)(F)F` (stereo unspecified), the Percent Effect was determined as 73.2%. As for `Cc1noc([C@]23COC[C@H]2CN(S(=O)(=O)N(C)C)C3)n1`, the Percent Effect was -30.1%. As for `Cc1ccc(C(=O)N2CC[C@H]3[C@@H]2CCC(=O)N3c2cccnc2)o1`, the figure is -561%. `CCc1nnc(Nc2cccc(C3CCN(C(=O)CO)CC3)n2)s1`: the Percent Effect is 4.46%. As for `CC(=O)c1ccc(N2CCCC(CO)(CCc3ccccc3)C2)nc1` (stereo unspecified), the Percent Effect was found to be 55.1%. As for `CCCOc1cccc(NS(=O)(=O)c2cc(C(=O)O)cs2)c1`, the figure is 40.8%; as for `O=C(N[C@H]1CN[C@H]2CCCO[C@H]21)c1ccno1`, -17%. The same measure for `Cc1ccnc(OC[C@]23COC[C@H]2CN(C(=O)c2ncccn2)C3)n1`: 64%. As for `CCc1ccccc1CN1CCN(Cc2ncc[nH]2)[C@H]2CS(=O)(=O)C[C@H]21`, the figure is -16.6%. On to `O=C1CCCN1Cc1ncn2c1CN(C(=O)NC1CCCC1)CCC2`, for which the Percent Effect is 60.1%. As for `CCNC(=O)NCCCn1nc2ccccn2c1=O`, the figure is 0.265%; as for `O=C(c1cc(-c2ccco2)nc2c(Cl)cccc12)N1C[C@H]2CNC[C@H]2C1`, -42.7%; as for `CC(C)CNC(=O)c1cn(-c2ccccn2)c(=O)c2ccccc12`, 42.5%. As for `CC(C)CN1CCN(Cc2nc3c(s2)CCCC3)[C@H]2CS(=O)(=O)C[C@H]21`, the figure is 3.91%; as for `O=C([C@@H]1COC[C@H]2CN(c3ccncn3)C[C@H]21)N1CCCCO1`, -30%.

As for `CC(C)N1CCO[C@H]2CN(C(=O)c3ccsc3)C[C@H]21`, the Percent Effect stood at -16%. Turning to `COc1cc(/C=C/c2ncc(C(=O)O)s2)cc(Cl)c1O`, the Percent Effect stood at 64.9%. The same measure for `COc1cccc(-c2ccnc3nc(N4CCCCC4)[nH]c(=O)c23)c1`: -83.6%; for `Cc1cnc(N2CCCC3(COCCN(c4nccs4)C3)C2)nc1` (stereo unspecified): -20.9%; for `COCC(=O)Nc1cnc(N2CCOCC2)nc1`: -16%. On to `CNC(=O)c1cc2c(nc1NCC(C)C)CCN(S(=O)(=O)C1CC1)CC2`, for which the Percent Effect was -13.9%.

Turning to `CC(C)OCc1ccc(CNc2cncc(-n3cccn3)n2)cc1`, the Percent Effect was 16.5%. In the case of `Cc1cc(-c2cnn(CCNC(=O)c3cnn(C)c3)c2C2CC2)on1`, the Percent Effect came to -12.5%. As for `O=C(O)C1c2nc[nH]c2CCN1Cc1ccccc1-c1ccccc1` (stereo unspecified), the figure is 62.3%; as for `CCCc1ccc(CN2C[C@H]3C(=O)N(CC4CC4)C[C@@]3(C(=O)O)C2)o1`, -6.91%.

`O=S(=O)(C1CC1)N1CCO[C@@H]2CN(Cc3ccco3)C[C@@H]2C1`: the Percent Effect is -22.6%. The same measure for `Cc1ccc(C(=O)N2CCC3(CC2)c2ccccc2[C@@H](N)[C@@H]3O)c(=O)[nH]1`: 70%. The same measure for `Cc1noc(C)c1CN1C(=O)[C@H]2CC[C@@H]1CN(Cc1nccs1)C2`: -22.4%; for `Cc1ccc(N2C[C@H]3CCC[C@@]3(COc3cccnc3)C2)nn1`: -28.6%. As for `O=c1ccc2c(n1CC1CCOCC1)CCN(Cc1ccoc1)CC2`, the figure is 52.6%; as for `CO[C@@H]1CCN(Cc2cnn(C)c2)[C@@H]2CN(Cc3ccco3)C[C@@H]21`, -33%.

Regarding `COC(=O)C(C)(C)NC(=O)c1cnc(C(C)(C)C)s1`, the Percent Effect was -10.1%.

Take `Fc1ccc(CN2CCO[C@H]3[C@H](Oc4ccccn4)CC[C@@H]32)cc1`: the Percent Effect was 13.6%. The same measure for `CS(=O)(=O)CCCSc1n[nH]c(-c2ccc3c(c2)CCC3)n1`: 66.3%; for `COc1ccc(CC(C)Nc2cccc(F)c2)cc1` (stereo unspecified): 8.52%.

For the compound `Nc1cc(C(=O)NCC2CCN(Cc3ccncc3F)C2)ccn1` (stereo unspecified), the Percent Effect was found to be 141%. As for `Cn1nccc1NC(=O)c1cccc(CN2C[C@H]3CC[C@@H](C2)N3)c1`, the figure is -14.8%; as for `CCc1n[nH]c(SCC(=O)N2C[C@@H]3CC[C@H](C2)N(CC=C(C)C)C3)n1`, 4.76%.

Regarding `COCCNc1nc2c(c(NCCc3cccs3)n1)CCNCC2`, the Percent Effect was -17.6%. With `COc1ccsc1C(=O)Nc1cc(Cl)c(=O)n(C)c1`, the Percent Effect turned out to be -16.3%. The same measure for `Cc1nc([C@@H]2C[C@@H]3CCN(Cc4cnn(C)c4)C[C@H]3O2)sc1C`: -30.4%. `CCc1cnc(N2CC[C@H]3[C@@H]2CCC(=O)N3c2ccccc2)nc1`: the Percent Effect is -13.3%. In the case of `COCc1noc(-c2ccc(N(C)Cc3ccc(C)o3)nc2)n1`, the Percent Effect is 69.6%. The same measure for `Cc1nc2cc(C3CCN(C(=O)c4ccccn4)CC3)nn2c(O)c1C`: -23.4%; for `O=C(Cc1ccsc1)N1C[C@@H]2OCCN(CC3CCCO3)[C@@H]2C1` (stereo partly specified): -0.843%. With `COc1ccc2[nH]c(C[C@@H]3C[C@@H](C(C)C)[C@H](CN(C)C)C=C3C)nc2c1`, the Percent Effect is 1.51%. Regarding `CC(=O)N1C[C@@H](c2ccsc2)[C@@H]2CN(Cc3ccccc3C)CC[C@@H]21`, the Percent Effect came out at -7.95%. The same measure for `O=C(c1ccncc1)N1C[C@@H]2CC[C@H](C1)N(S(=O)(=O)c1cccnc1)C2`: -25.8%. With `CN(C)CCO[C@H]1CN(C(=O)c2cscn2)[C@@H]2COC[C@H]12`, the Percent Effect is 4.36%. As for `Cn1cnc(-c2nc(C(=O)NC3CC3)c3ccccn23)c1`, the figure is 113%. As for `COCCCN1CCC(CNc2nccc(-c3cnn(C)c3)n2)C1` (stereo unspecified), the Percent Effect was -31.5%. Take `Cc1ccc(C(=O)N(C)Cc2cc(C)on2)cn1`: the Percent Effect amounted to 143%.

As for `Cc1cccc(-c2ccc(C(=O)NCC(C)(C)C(N)=O)c(=O)[nH]2)c1`, the Percent Effect is 57.5%. Regarding `COC(=O)C(C)(C)NC(=O)c1cc2sc(N(C)C)nc2s1`, the Percent Effect stood at 52.3%. The same measure for `CC(=O)N1CCC(c2cc(C(F)(F)F)n3ccnc3n2)CC1`: 41.8%; for `CNC(=O)CN1CCO[C@H]2CN(CC3CCOC3)C[C@H]21` (stereo partly specified): -18.9%. The same measure for `NC(=O)C1CCCN1C(=O)c1cc(C2CC2)nc2ccc(F)cc12` (stereo unspecified): -9.51%; for `O=C1CC(c2ccc(F)c(F)c2)c2snc(C(=O)O)c2N1` (stereo unspecified): 68.8%; for `Cc1oncc1C(=O)N1CC[C@@H]2[C@@H]1CC(=O)N2Cc1cccnc1`: 10.2%. The same measure for `CN(C)c1ncc2c(n1)C1(CCN(Cc3ccccc3)C1)COC2` (stereo unspecified): -6.74%. With `O=C(O)[C@]12CCCN(Cc3ccccc3)C[C@H]1CN(c1ncccn1)C2`, the Percent Effect was -25.9%. For `Cc1cc(C(=O)N2C[C@@H]3OCCN(CCN4CCCC4)[C@@H]3C2)c(C)o1`, the Percent Effect is -5.69%. As for `CCS(=O)(=O)N1CCc2cc(C(=O)N(C)C)c(NCC3CC3)nc2CC1`, the figure is -30.5%; as for `CCOCCN1Cc2ncn(C)c2C(COCC2CCOCC2)C1` (stereo unspecified), 55.1%. Take `CCc1n[nH]c(C2CN(C(=O)c3nc(C)n4ccccc34)CCO2)n1` (stereo unspecified): the Percent Effect was 83%. As for `O=C(C1CC1)N1C[C@H]2CNC[C@@]2(C(=O)NCCCc2ccccc2)C1`, the figure is -27.1%; as for `CCc1nc2n(n1)CC(NCc1cnc(-c3ccccc3)nc1)CC2` (stereo unspecified), -15%. The same measure for `CCOC(=O)[C@]12CCCN(Cc3ccsc3)C[C@H]1CN(CCOC)C2`: -32.4%; for `Cc1cc(C)c2cc(CNC3CCCCC3)c3nn(C)c(=O)n3c2c1`: 10.2%; for `CC(C)c1cc(NC(=O)CN2CCC(N3CCNC3=O)CC2)on1`: 0.26%. Take `O=C(C1CC1)N1CC[C@H]2C(=O)N(c3ccsc3)CCO[C@H]2C1`: the Percent Effect was determined as -24.6%. As for `Cc1c(C(=O)NCCCC(N)=O)sc2ccc(F)cc12`, the figure is 0.295%. As for `CSCc1ccc(N2CCC(C(O)Cc3ccccc3)CC2)nc1` (stereo unspecified), the figure is 101%; as for `CCOC(=O)CNC(=O)NCc1cc(C)n(-c2ccc(OC)cc2)c1C`, 10.9%.
